The record followed here is PubChem BioAssay.

Calls of active or inactive are those of the source.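 How the source made its calls: active means primary screen active and over 50% activation in each of two duplicate runs; inactive means the rest.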

The test relates to transient receptor potential cation channel C4 beta (TRPC4), mouse. As to the kind of experiment: TRPC4 cation channel opening, second retest – cell-based, second round, Fluo4, HEK293 TRPC4beta/mu-opioid, 1 µM, confirmation (AID 2461). Conditions: Fluo4 calcium fluorescence, at 1 µM.
With `Cc1cc(N2CCCCC2)nc(NCc2ccccc2)n1`, the outcome was inactive.

Consider `COCCNC(=O)/C(C#N)=C/c1cc(C(C)C)c(OC)cc1C`, for which the result was inactive.

As for `CCN1CCN(c2ccc(S(=O)(=O)N3CCCCC3)cc2NC(=O)COc2cc(C)ccc2Cl)CC1`, the outcome was inactive.

As to `FC(F)(F)COc1nc(N2CCCCC2)nc(N2CCNCC2)n1`, the result was inactive.

In the case of `CCSc1nnc([C@H](Cc2c[nH]c3ccccc23)NC(=O)OC(C)(C)C)o1`, the outcome was inactive.

Regarding `COc1ccc(/C=C(\C#N)C(=O)N2CCOCC2)cc1Br`, the outcome was inactive.

As to `N#Cc1ccc(OCC(O)CN2CCN(c3ncc(C(F)(F)F)cc3Cl)CC2)cc1` (configuration not stated), the result was inactive.

For the molecule `CCCC1=C(C(=O)OCC)C(c2cc(Cl)cc(OC)c2OCC(=O)OCC)NC(=O)N1` (configuration not stated), the result was inactive.

Turning to `CCCCCc1ccc(OCCCC[n+]2ccccc2)c(CCCCC)c1`, the outcome was inactive.

For `CC(C)(C)c1ccccc1OCCCCCn1ccnc1`, the outcome was inactive.

In the case of `CCOC(=O)COc1cc(-n2c(=S)[nH]c3ccccc3c2=O)c(Cl)cc1Cl`, the outcome was inactive.

Regarding `CCCCc1nc(N2CCOCC2)c(C#N)c2c1CCCC2`, the outcome was inactive.

In the case of `CCN1CCN(c2ccc(NC(=O)CCc3c(C)nc4c(-c5ccc(F)cc5)c(C)nn4c3C)cc2)CC1`, the outcome was inactive.

In the case of `CCOc1cc(/C=C(\C#N)C(=O)Nc2cccc(C(=O)O)c2)cc(Br)c1OC(=O)c1ccc(OC)cc1`, the outcome was inactive.

For the molecule `COc1ccc(Cl)c2sc(N(CCN(C)C)C(=O)c3ccc4c(c3)OCCO4)nc12`, the result was inactive.

`CCCCN1C(=O)C(=O)N(CC(=O)Nc2cc(OCC)c(N3CCOCC3)cc2OCC)C1=O`: the outcome was inactive.

In the case of `CN(C)CCOc1ccc2ccccc2c1`, the result was inactive.
